# Measured values from PubChem BioAssay (NCATS).
# Results filed as inconclusive are left out. Where a call stands in place of a potency, no number is given. Unmarked numbers belong to inactive results. Calls of active or inactive are those of the source. The call rests on the fitted dose curve; in most records, active means well fitted curve in the direction sought with a large enough effect; inconclusive means small, poorly fitted or top-dose-only effect, or another doubt; inactive means no such curve, though single readings can be large; an effect the other way counts as inactive or inconclusive. Numbered stars: 1 amine (or outer) side, 2 acyl side, 3 side chain; on linkers, the order of the positions; unused ones are H or OH. Bridge positions count the residues as written; N and C are the ends. Square brackets hold non-standard residues; d marks the D form. Peptide text beside a SMILES is read from it. * marks the point of attachment. pTerphenylCO(4''-OnC5H11) = CCCCCOc1ccc(-c2ccc(-c3ccc(C(=O)*)cc3)cc2)cc1; Orn(4R-OH,5R-OH) = O=C([C@H](C[C@@H](O)[C@@H](O)N[*:3])N[*:1])[*:2]; hTyr(3S-OH,4S-OH) = N[C@H](C(=O)O)[C@H](O)[C@@H](O)c1ccc(O)cc1; Pro(3S-OH,4S-Me) = C[C@H]1CN[C@H](C(=O)O)[C@H]1O; Hyp = O=C(O)[C@@H]1C[C@@H](O)CN1
# Target: Aldehyde dehydrogenase, mitochondrial (Homo sapiens) (UniProt P05091)
# Assay: qHTS for Inhibitors of the Aldehyde Dehydrogenase Family (ALDH2) Primary screen (AID 2061308); further: nearly all actives have a fitted effect of over 55% in size
# Conditions: ALDH2 enzyme inhibition qHTS, 1536-well; series mostly up to 56 µM
Structure (SMILES),Potency,"activity change, negative = inhibition"
Cc1cc(-c2nc(-c3ccc(OC(F)(F)F)cc3)no2)nn1Cc1ccnc(N2CCN(C3CC3)CC2)c1,inactive,–
NCc1c[nH]c(=S)n1C1CCc2c(F)cc(F)cc2C1 (stereo not given),inactive,–
CCC(C)n1cc(C)c2c(C(=O)NCc3c(C)cc(C)[nH]c3=O)cc(-c3ccc(N4CCNCC4)nc3)cc21 (stereo not given),inactive,–
CC(C)(N)c1ncc(-c2ccc(OC(F)(F)F)cc2)[nH]1,inactive,–
CO[C@@H]1[C@@H](O[C@H]2O[C@@H](C)[C@H](O[C@@H]3C[C@](C)(O)[C@H](O)[C@@H](C)O3)[C@@H](N(C)C)[C@@H]2O)[C@@H](CC=O)C[C@@H](C)[C@@H](O[C@H]2CC[C@H](N(C)C)[C@H](C)O2)/C=C/C=C/C[C@@H](C)OC(=O)C[C@H]1O,inactive,–
COc1ccc(-c2nc(-c3cc(C(F)(F)F)cc(C(F)(F)F)c3)n(Cc3ccc(C(N)=O)cc3)c2-c2ccc(OC)cc2)cc1,inactive,–
Cc1ccc(COC(=O)N2CC[C@@H](CNc3ncccn3)[C@@H](F)C2)cc1,inactive,–
Cc1cc(CN)cc(C)c1NC(=O)c1ccc(-c2cc(Cl)ccc2Cl)o1,inactive,–
CNC(=O)c1ccc2cc([C@@]3(O)CCn4cncc43)ccc2c1,inactive,–
CNCCCC1(c2ccccc2)OC(C)(C)c2ccccc21 (stereo not given),inactive,–
O=C(Nc1ccc(S(=O)(=O)Nc2ccccc2Cl)c(Cl)c1)c1ccccn1,inactive,–
Cc1cc(-c2nncc3c(C(C)(C)C)c(OCc4ncnn4C)nn23)no1,inactive,–
Cc1oc(S(=O)(=O)N2CCCCC2)cc1NC(=O)Nc1ccccc1,inactive,–
O=C(Nc1ccccc1Br)NC1CCN(c2ccc(C(F)(F)F)cn2)C1 (stereo not given),inactive,–
CNC(=O)[C@@H](c1ccccc1)N1CCc2cc(OC)c(OC)cc2[C@@H]1CCc1ccc(C(F)(F)F)cc1,inactive,–
COc1cc(Nc2nc3c(s2)CCCC3c2ccccc2)ccc1-n1cnc(C)c1 (stereo not given),–,1.32% [at 11.2 µM]
CNc1cc2[nH]c(=O)n(-c3ccc(NC(=O)NS(=O)(=O)c4ccc(Cl)s4)cc3)c(=O)c2cc1F,inactive,–
Cc1oc2ccccc2c1CNC(=O)NCc1cccs1,inactive,–
CCCCS(=O)(=O)NC(Cc1ccc(OCCCCC2CCNCC2)cc1)C(=O)O (stereo not given),inactive,–
Cc1cccc(C)c1OCc1cc(C(=O)N2CCC(c3ccncc3)CC2)no1,inactive,–

# Target: Retinaldehyde dehydrogenase 3 (Homo sapiens) (UniProt P47895)
# Assay: qHTS for Inhibitors of the Aldehyde Dehydrogenase Family (ALDH1A3) Validation screen (AID 2061312); further: nearly all actives have a fitted effect of over 45% in size
# Conditions: ALDH1A3 enzyme inhibition qHTS validation, fluorescence; series mostly up to 84.7 µM
Structure (SMILES),Potency,"activity change, negative = inhibition"
CC[C@H]1OC(=O)[C@H](C)[C@@H](O[C@H]2C[C@@](C)(OC)[C@@H](O)[C@H](C)O2)[C@H](C)[C@@H](O[C@@H]2O[C@H](C)C[C@H](N(C)C)[C@H]2O)[C@@](C)(O)C[C@@H](C)[C@@H]2N[C@@H](COCCOC)OC([C@H]2C)[C@]1(C)O,inactive,–
CNc1ccc([N+](=O)[O-])cc1-n1cnc(-c2ccc(C(F)(F)F)cc2)c1,inactive,–
C[C@@H](O)[C@H](NC(=O)c1ccc(C#Cc2ccc(CN3CCOCC3)cc2)cc1)C(=O)NO,inactive,–
CN(C)c1ccnc2sc3c(=O)n(N4CCCCCC4)cnc3c12,inactive,–
O=S(=O)(NC1CCC(c2cc(F)ccc2F)(S(=O)(=O)c2ccc(Cl)cc2)CC1)C(F)(F)F (stereo not given),inactive,–
C[C@@H]1C(=O)O[C@H]2[C@@H](O)C34[C@H]5C[C@@H](C(C)(C)C)C36[C@@H](OC(=O)[C@@H]6O)O[C@@]4(C(=O)O5)[C@@]12O (stereo not given in full),inactive,–
CN(C)c1nc(Cc2ccc(NC(=O)c3ccc4ccccc4c3)cc2)nc(Cl)c1CC(=O)O,inactive,–
CC(=O)SCC(=O)c1ccc(NS(=O)(=O)c2ccc(OCCCN(C)C)cc2)nc1,inactive,–
C=CC(C)(O)CC[C@@H]1[C@@]2(C)CCCC(C)(C)C2CC[C@@]1(C)O (stereo not given in full),inactive,–
O=[N+]([O-])c1cc(Cl)ccc1S(=O)(=O)N1CCN(Cc2ccccc2)CC1,inactive,–
CCN1CCN(Cc2ccc(NC(=O)c3ccc(C)c(Oc4ncnc5[nH]c(C)cc45)c3)cc2C(F)(F)F)CC1,inactive,–
CC(C)(C)C1CCN(C(=O)n2ncc(C(O)(c3ccccc3)c3ccccc3)n2)CC1,inactive,–
CCC(C)c1ccc(NC(=O)Cn2cnc3c2c(=O)n(C)c(=O)n3C)cc1 (stereo not given),inactive,–
Cc1nc(C#Cc2ccnc(Cl)c2)c(C)n1-c1ccc(F)cc1,inactive,–
Cc1ccc(-c2c(-c3nn(C)c4ncnc(N5CCC(N6CCCCC6)C5)c34)cnn2C)cc1 (stereo not given),inactive,–
"CCCCCOc1ccc(-c2ccc(-c3ccc(C(=O)N[C@H]4C[C@@H](O)[C@@H](O)NC(=O)[C@@H]5[C@@H](O)[C@@H](C)CN5C(=O)[C@H]([C@@H](C)O)NC(=O)[C@H]([C@H](O)[C@@H](O)c5ccc(O)cc5)NC(=O)[C@@H]5C[C@@H](O)CN5C(=O)[C@H]([C@@H](C)O)NC4=O)cc3)cc2)cc1 ({pTerphenylCO(4''-OnC5H11)}-[Orn(4R-OH,5R-OH)]T[Hyp][hTyr(3S-OH,4S-OH)]T[Pro(3S-OH,4S-Me)]; lactam 1-C)",inactive,–
CCOC(=O)c1ccc(N(C)c2csc(-c3ccccc3)n2)cc1,inactive,–
O=C(Nc1ccc(N2CCC(C(=O)N3CCOCC3)CC2)cc1)c1cnc(Oc2ccccc2)nc1,inactive,–
CNc1cc(OC)c(C(=O)N[C@@H]2CCN(Cc3ccccc3)[C@@H]2C)cc1Cl,inactive,–
COc1cc(Br)c(S(=O)(=O)Nc2ccc(C(F)(F)F)c(O[C@@H]3CCN(C)C3)c2)cc1OC,inactive,–

Structure (SMILES),Potency,"activity change, negative = inhibition"
Cc1cc(-c2nc(-c3ccc(OC(F)(F)F)cc3)no2)nn1Cc1ccnc(N2CCN(C3CC3)CC2)c1,inactive,–
NCc1c[nH]c(=S)n1C1CCc2c(F)cc(F)cc2C1 (stereo not given),inactive,–
CCC(C)n1cc(C)c2c(C(=O)NCc3c(C)cc(C)[nH]c3=O)cc(-c3ccc(N4CCNCC4)nc3)cc21 (stereo not given),inactive,–
CC(C)(N)c1ncc(-c2ccc(OC(F)(F)F)cc2)[nH]1,inactive,–
CO[C@@H]1[C@@H](O[C@H]2O[C@@H](C)[C@H](O[C@@H]3C[C@](C)(O)[C@H](O)[C@@H](C)O3)[C@@H](N(C)C)[C@@H]2O)[C@@H](CC=O)C[C@@H](C)[C@@H](O[C@H]2CC[C@H](N(C)C)[C@H](C)O2)/C=C/C=C/C[C@@H](C)OC(=O)C[C@H]1O,inactive,–
COc1ccc(-c2nc(-c3cc(C(F)(F)F)cc(C(F)(F)F)c3)n(Cc3ccc(C(N)=O)cc3)c2-c2ccc(OC)cc2)cc1,inactive,–
Cc1ccc(COC(=O)N2CC[C@@H](CNc3ncccn3)[C@@H](F)C2)cc1,inactive,–
Cc1cc(CN)cc(C)c1NC(=O)c1ccc(-c2cc(Cl)ccc2Cl)o1,inactive,–
CNC(=O)c1ccc2cc([C@@]3(O)CCn4cncc43)ccc2c1,inactive,–
CNCCCC1(c2ccccc2)OC(C)(C)c2ccccc21 (stereo not given),inactive,–
O=C(Nc1ccc(S(=O)(=O)Nc2ccccc2Cl)c(Cl)c1)c1ccccn1,inactive,–
Cc1cc(-c2nncc3c(C(C)(C)C)c(OCc4ncnn4C)nn23)no1,inactive,–
Cc1oc(S(=O)(=O)N2CCCCC2)cc1NC(=O)Nc1ccccc1,inactive,–
O=C(Nc1ccccc1Br)NC1CCN(c2ccc(C(F)(F)F)cn2)C1 (stereo not given),inactive,–
CNC(=O)[C@@H](c1ccccc1)N1CCc2cc(OC)c(OC)cc2[C@@H]1CCc1ccc(C(F)(F)F)cc1,inactive,–
COc1cc(Nc2nc3c(s2)CCCC3c2ccccc2)ccc1-n1cnc(C)c1 (stereo not given),–,6.59% [at 20.1 µM]
CNc1cc2[nH]c(=O)n(-c3ccc(NC(=O)NS(=O)(=O)c4ccc(Cl)s4)cc3)c(=O)c2cc1F,inactive,–
Cc1oc2ccccc2c1CNC(=O)NCc1cccs1,inactive,–
CCCCS(=O)(=O)NC(Cc1ccc(OCCCCC2CCNCC2)cc1)C(=O)O (stereo not given),inactive,–
Cc1cccc(C)c1OCc1cc(C(=O)N2CCC(c3ccncc3)CC2)no1,inactive,–
